{"source": "PubChem BioAssay (EPA / NIEHS)", "note": "Results filed as inconclusive are left out. The source made the active and inactive calls. How the source made its calls: active means hit-call score of the fitted dose curve at least 0.9, where 1 is the maximum; inconclusive means response in the unintended direction; inactive means score below 0.9.", "data": [{"experiment": "ATG_XTT_Cytotoxicity: Cytotoxicity Assessment in the Attagene TRANS-FACTORIAL HepG2 Assay (AID 2283584);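 on AC50: cells exposed to compound for 24 h before reading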", "procedure": "ATG_XTT_Cytotoxicity is a cell-based, single-readout assay that uses HepG2, a human liver cell line, with measurements taken at 24 hours after chemical dosing in a 24-well plate.ATG_XTT_Cytotoxicity is one of one assay component(s) measured or calculated from the ATG_XTT_Cytotoxicity assay. It is designed to make measurements of cell number, a form of viability reporter, as detected with […] signals by XTT cytotoxicity assay technology.Data from the assay component ATG_XTT_Cytotoxicity was analyzed into 1 assay endpoint. This assay endpoint, ATG_XTT_Cytotoxicity, was analyzed in the positive analysis fitting direction relative to DMSO as the negative control and baseline of activity. Using a type of viability reporter, loss-of-signal activity can be used to understand changes in the viability. Furthermore, this assay endpoint can be referred to as a primary readout, because the performed assay has only produced 1 assay endpoint. To generalize the intended target to other relatable targets, this assay endpoint is annotated to the cell cycle intended target family, where the subfamily is cytotoxicity.\nHuman liver HepG2 cells are transiently transfected with multiple reporter transcription units (MRTUs) in 6-well plates using FuGene 6 reagent (Roche; 3 ml FuGene/1 mg DNA). The MRTU constructs are regulated by a cis-regulating element (promoter). […] A major difference between the CIS and TRANS system is that in CIS activities of endogenous TFs are measured, whereas the TRANS assay evaluates changes in activities of exogenous, chimeric NR-Gal4 proteins. […] At the end of 24 hour incubation, total RNA was isolated using TriZol reagent (Invitrogen). The isolated RNA is then reverse-transcribed using oligo(dT) primer and Mo-MLV reverse transcriptase (Invitrogen) with DNAse I (Ambion) treatment for 30 min. The one-tenth of the produced cDNA was amplified by PCR using Taq DNA polymerase (Invitrogen) and two reporter sequence-specific primers. The PCR products were fluorescently labeled by primer extension with 6-arboxyfluorescein (6-FAM) 5'-labeled reporter sequence-specific primer (2 min at 95 C, 20 s at 68 C and 10 min at 72 C) and these products were digested with 5U of HpaI (New England Biolabs) for 2h at 37 C. The fragments were purified using Qiaquick PCR columns (Qiagen), analyzed on an ABI 3130xL genetic analyzer (Applied Biosystems) with peak positions identified by using a set of X-rhodamine (ROX)-labeled MapMarker1000 molecular weight standards (BioVentures). The raw capillary electrophoresis data was processed using Attagraph software (Attagene).", "values": [{"smiles": "CC(=O)NS(=O)(=O)c1ccc(N)cc1", "outcome": "inactive"}, {"smiles": "CCCCCCCCCCC=CC#N", "outcome": "inactive"}, {"smiles": "CCN(Cc1cccc(S(=O)(=O)O)c1)c1ccc(C(=C2C=CC(=[N+](CC)Cc3cccc(S(=O)(=O)[O-])c3)C=C2)c2ccccc2)cc1", "outcome": "inactive"}, {"smiles": "NCCCN1CCN(CCCN)CC1", "outcome": "inactive"}, {"smiles": "CCOC(=O)CC", "outcome": "inactive"}, {"smiles": "C=C[C@](C)(O)CC[C@@H]1[C@@]2(C)CCCC(C)(C)[C@@H]2CC[C@@]1(C)O", "AC50": "119 µM (active)"}, {"smiles": "COc1ccc(NC(C)=O)cc1N", "outcome": "inactive"}, {"smiles": "CC(C)c1ccc(C=O)cc1", "outcome": "inactive"}, {"smiles": "Nc1ccc(-c2ccc(F)cc2)cc1", "outcome": "inactive"}, {"smiles": "CCCCC/C=C\\CCC=O", "outcome": "inactive"}, {"smiles": "O=C(O)c1cc2ccccc2nc1C(=O)O", "outcome": "inactive"}, {"smiles": "CC(=O)CC(N)=O", "outcome": "inactive"}, {"smiles": "COC(=O)C1=C(C)NC(C)=C(C(=O)OCC(C)C)C1c1ccccc1[N+](=O)[O-]", "note": "(stereo not given)", "outcome": "inactive"}, {"smiles": "C=CC(C)(C)C", "outcome": "inactive"}, {"smiles": "Cc1cc(O)c(Cl)c(C)c1Cl", "outcome": "inactive"}, {"smiles": "O=C1CCCCCCCCCCCCCCCO1", "outcome": "inactive"}, {"smiles": "Nc1ccc(N=Nc2ccccc2)c(N)n1", "outcome": "inactive"}, {"smiles": "CCOC(=O)NNc1nncc2ccccc12", "outcome": "inactive"}, {"smiles": "COCCCOCCCOC", "outcome": "inactive"}, {"smiles": "C=COCCCC", "outcome": "inactive"}, {"smiles": "O=S(=O)(O)CC(O)CCl", "note": "(stereo not given)", "outcome": "inactive"}, {"smiles": "CC(=O)Nc1ccc2c(c1)Cc1cc(NC(C)=O)ccc1-2", "outcome": "inactive"}, {"smiles": "O=c1[nH]nc(-c2ccc([N+](=O)[O-])o2)o1", "outcome": "inactive"}, {"smiles": "Cc1ccc2c(c1)C(=O)c1ccccc1C2=O", "outcome": "inactive"}, {"smiles": "C1=CCCC1", "outcome": "inactive"}, {"smiles": "COc1ccc2nc(N)sc2c1", "outcome": "inactive"}, {"smiles": "CC(C)c1ccc2c(c1)CC[C@H]1[C@](C)(CN)CCC[C@]21C", "AC50": "9.98 µM (active)"}, {"smiles": "Nc1ncn([C@@H]2O[C@H](CO)[C@@H](O)[C@H]2O)c(=O)n1", "outcome": "inactive"}, {"smiles": "CC(=O)Nc1nnc(S(N)(=O)=O)s1", "outcome": "inactive"}, {"smiles": "CCN(CC)c1ccc(C(=O)c2ccccc2C(=O)O)c(O)c1", "outcome": "inactive"}, {"smiles": "CC(C)(C)c1ccc(N)cc1", "outcome": "inactive"}, {"smiles": "CCCNC(=O)NS(=O)(=O)c1ccc(Cl)cc1", "outcome": "inactive"}, {"smiles": "O=P(O)(O)Oc1ccccc1", "outcome": "inactive"}, {"smiles": "CC(=O)OCc1ccco1", "outcome": "inactive"}, {"smiles": "CCO[Si](CCCN=C=O)(OCC)OCC", "outcome": "inactive"}, {"smiles": "COC(=O)c1ccc2cc(C(=O)OC)ccc2c1", "outcome": "inactive"}, {"smiles": "N=c1ccn2c(n1)O[C@H]1[C@H](O)[C@@H](CO)O[C@H]12", "outcome": "inactive"}, {"smiles": "CCC(C)(C)C1CCCCC1OC(C)=O", "note": "(stereo not given)", "outcome": "inactive"}, {"smiles": "CCCCCCCC[N+](C)(CCCCCCCC)CCCCCCCC", "AC50": "9.48 µM (active)"}, {"smiles": "CC(C)C(=O)C(C)C", "outcome": "inactive"}]}]}
